# Data reported in article PMC12864922, “TDP-43 directly inhibits mRNA accumulation in neurites through modulation of mRNA stability”.
# Residue numbers refer to the chain shown, from its start. The full ranking holds about 9,900 sequences; the median of “r (bound/input frequency ratio)” is about 0.7, and the highest 2% start at about 6.5. This excerpt belongs to a sample that is enriched for the highest values.
# B1: ENSMUSG00000061578.1460|Ksr2|78:82 (ssRNA)
# RNA: GGGAGUUCUACAGUCCGACGAUCGCUUCGAUAUCCGCAUGCUAGAUGGAUGAAUGGAUGGGUAGGUGGGUAGAUAGGUAUAUGAAUGAAUGGAUGAAUGGAUGGGUGAAUGGAUGGAUAGCAUACUGAAUAAAUGGAUGGAUGGAUGGAUUGAUUUGUGAAUGAAUGGAUGAAUGGAUGGGUAGGUGGGUGGAUGCAUAGGCAAGUAGAUGAAUGAAUAUGUGGGUAGAAGGGUGAGUGGGUGGAUGAAUGGAUGGAUAGGUUGGUAGGUUAAUGUAUUCGUGGAUGGGUGAAUGGAUGGAUGCUCUUGCGGUCGCACUAGUGUGGAAUUCUCGGGUGUCAAGG
# B2: ENSMUSG00000061578.1457|Ksr2|1:5;96:100 (ssRNA)
# RNA: GGGAGUUCUACAGUCCGACGAUCGCUUCGAUAUCCGCAUGCUACAUACUGAAUGAAUGGAUGAUGGAUGAAUGGAUGGGUAGGUGGGUAGAUAGGUAUAUGAAUGAAUGGAUGAAUGGAUGGGUGAAUGGAUGGAUAGCAUACUGAAUAAAUGGAUGGAUGGAUGGAUUGAUUUGUGAAUGAAUGGAUGAAUGGAUGGGUAGGUGGGUGGAUGCAUAGGCAAGUAGAUGAAUGAAUAUGUGGGUAGAAGGGUGAGUGGGUGGAUGAAUGGAUGGAUAGGUUGGUAGGUUAAUGUAUUCGUGGACUCUUGCGGUCGCACUAGUGUGGAAUUCUCGGGUGUCAAGG
# B3: ENSMUSG00000061578.1464|Ksr2 (ssRNA)
# RNA: GGGAGUUCUACAGUCCGACGAUCGCUUCGAUAUCCGCAUGCUAGGUAGAUAGGUAUAUGAAUGAAUGGAUGAAUGGAUGGGUGAAUGGAUGGAUAGGUAUGUGAAUAAAUGGAUGGAUGGAUGGAUUGAUUUGUGAAUGAAUGGAUGAAUGGAUGGGUAGGUGGGUGGAUGCAUAGGCAAGUAGAUGAAUGAAUAUGUGGGUAGAAGGGUGAGUGGGUGGAUGAAUGGAUGGAUAGGUUGGUAGGUUAAUGUAUUCGUGGAUGGGUGAAUGGAUGGAUGGAUAGAUAGAUGGGAAGGUGGAUGCUCUUGCGGUCGCACUAGUGUGGAAUUCUCGGGUGUCAAGG
# B4: ENSMUSG00000061578.1458|Ksr2|90:94 (ssRNA)
# RNA: GGGAGUUCUACAGUCCGACGAUCGCUUCGAUAUCCGCAUGCUAGAAUGAAUGGAUGAUGGAUGAAUGGAUGGGUAGGUGGGUAGAUAGGUAUAUGAAUGAAUGGAUGAAUGGAUGGGUGAAUGGAUGGAUAGCAUACUGAAUAAAUGGAUGGAUGGAUGGAUUGAUUUGUGAAUGAAUGGAUGAAUGGAUGGGUAGGUGGGUGGAUGCAUAGGCAAGUAGAUGAAUGAAUAUGUGGGUAGAAGGGUGAGUGGGUGGAUGAAUGGAUGGAUAGGUUGGUAGGUUAAUGUAUUCGUGGAUGGGUGCUCUUGCGGUCGCACUAGUGUGGAAUUCUCGGGUGUCAAGG
# B5: ENSMUSG00000061578.1464|Ksr2|54:58 (ssRNA)
# RNA: B3 RNA with G97C, U98A, A99U, U100A, G101C
# B6: ENSMUSG00000061578.1461|Ksr2|72:76 (ssRNA)
# RNA: GGGAGUUCUACAGUCCGACGAUCGCUUCGAUAUCCGCAUGCUAUGAAUGGAUGGGUAGGUGGGUAGAUAGGUAUAUGAAUGAAUGGAUGAAUGGAUGGGUGAAUGGAUGGAUAGCAUACUGAAUAAAUGGAUGGAUGGAUGGAUUGAUUUGUGAAUGAAUGGAUGAAUGGAUGGGUAGGUGGGUGGAUGCAUAGGCAAGUAGAUGAAUGAAUAUGUGGGUAGAAGGGUGAGUGGGUGGAUGAAUGGAUGGAUAGGUUGGUAGGUUAAUGUAUUCGUGGAUGGGUGAAUGGAUGGAUGGAUAGACUCUUGCGGUCGCACUAGUGUGGAAUUCUCGGGUGUCAAGG
# B7: ENSMUSG00000029636.187|Wasf3 (ssRNA)
# RNA: GGGAGUUCUACAGUCCGACGAUCGCUUCGAUAUCCGCAUGCUAAAUUUUAAAAAGUACCUCACAAGAUAAACUUGAUUCAGCCAGUUGCCCGGGCAGAGACCUGACUUCCCCUCUCCUGCCCUGAUCCUUUUUACCAAAUGGCGAUUCCAUAGUCCUGGCUGAGGCAGGGGCUCAAAGUCCAGUGUCUGCUUUGCAAUUCUGGAAGGACAGCUGCUUAUUUAAAUAAGUCUGUGAUAUCCGCAGGCUUGGGUUACAGGGAGGACCUUGCAGAGGGACCAGGACACUGCCUUCCCUUAGGUGCACUCUUGCGGUCGCACUAGUGUGGAAUUCUCGGGUGUCAAGG
# B8: ENSMUSG00000058297.289|Spock2 (ssRNA)
# RNA: GGGAGUUCUACAGUCCGACGAUCGCUUCGAUAUCCGCAUGCUAAGAGAGAGAGAGAGAGAGAGAGAGAAAGAGAGAGAGAAUGAGAGAGAAUGAGAGAGAGAAUACCCGAGGGCCACCCUGAUGCCCAGGAAGAGUGAGGGCAGCCCCCUGUGUGGUGGAAGAGGCUGGGCAGCUAGCUACUGGGGACCUUGUGCUGAGGCUUCCAGGACAAAGCCCCAGUCUGGCUCUCCCCCAGCCUCUCAGGGGCACUGGCUGGUCACAUCCACUGAGUAUUGAUCGGUUGGACUUUAGGGAAGAGCCUCCUCUUGCGGUCGCACUAGUGUGGAAUUCUCGGGUGUCAAGG
# B9: ENSMUSG00000043670.285|Diras1 (ssRNA)
# RNA: GGGAGUUCUACAGUCCGACGAUCGCUUCGAUAUCCGCAUGCUAGAGUGGGAGGUAGAAUGAGAGAGAGUGUGUAUUGGAAGGGAGAGAGAGAGUGUGAGAGAGUGUGAGAGAGAGACAGAGACAGAGAUAAAGGAGAUAAAGAGAGACAAAGACAUGGUCACAAAGAGACAGAGAAGCAGAAAGAAGGCUGAAGCCAGAUGACCAAGUAGGCCGGACCCCACUGUGUUCCCUUCUGUGUGCCAGGCACAGGGAGAGCCACAGCCUGAAGCCUGAGUCUGAGCAUAGCUGAGCCCUGACCUCUACUCUUGCGGUCGCACUAGUGUGGAAUUCUCGGGUGUCAAGG
# B10: ENSMUSG00000058297.287|Spock2 (ssRNA)
# RNA: GGGAGUUCUACAGUCCGACGAUCGCUUCGAUAUCCGCAUGCUAAGAGAGAGAGAGAGAGAGAGAGAGAGAGAGAGAGAGAAAGAGAGAGAGAAUGAGAGAGAAUGAGAGAGAGAAUACCCGAGGGCCACCCUGAUGCCCAGGAAGAGUGAGGGCAGCCCCCUGUGUGGUGGAAGAGGCUGGGCAGCUAGCUACUGGGGACCUUGUGCUGAGGCUUCCAGGACAAAGCCCCAGUCUGGCUCUCCCCCAGCCUCUCAGGGGCACUGGCUGGUCACAUCCACUGAGUAUUGAUCGGUUGGACUUUACUCUUGCGGUCGCACUAGUGUGGAAUUCUCGGGUGUCAAGG
# B11: ENSMUSG00000043670.283|Diras1 (ssRNA)
# RNA: GGGAGUUCUACAGUCCGACGAUCGCUUCGAUAUCCGCAUGCUAGAGAGGGAGGGAGAGUGGGAGGUAGAAUGAGAGAGAGUGUGUAUUGGAAGGGAGAGAGAGAGUGUGAGAGAGUGUGAGAGAGAGACAGAGACAGAGAUAAAGGAGAUAAAGAGAGACAAAGACAUGGUCACAAAGAGACAGAGAAGCAGAAAGAAGGCUGAAGCCAGAUGACCAAGUAGGCCGGACCCCACUGUGUUCCCUUCUGUGUGCCAGGCACAGGGAGAGCCACAGCCUGAAGCCUGAGUCUGAGCAUAGCUGAGCUCUUGCGGUCGCACUAGUGUGGAAUUCUCGGGUGUCAAGG
# B12: ENSMUSG00000058297.293|Spock2 (ssRNA)
# RNA: GGGAGUUCUACAGUCCGACGAUCGCUUCGAUAUCCGCAUGCUAAAAGAGAGAGAGAAUGAGAGAGAAUGAGAGAGAGAAUACCCGAGGGCCACCCUGAUGCCCAGGAAGAGUGAGGGCAGCCCCCUGUGUGGUGGAAGAGGCUGGGCAGCUAGCUACUGGGGACCUUGUGCUGAGGCUUCCAGGACAAAGCCCCAGUCUGGCUCUCCCCCAGCCUCUCAGGGGCACUGGCUGGUCACAUCCACUGAGUAUUGAUCGGUUGGACUUUAGGGAAGAGCCUCCUCCUUCCCAUUCCUUUCUGCCACCUCUUGCGGUCGCACUAGUGUGGAAUUCUCGGGUGUCAAGG
# B13: ENSMUSG00000043670.284|Diras1 (ssRNA)
# RNA: GGGAGUUCUACAGUCCGACGAUCGCUUCGAUAUCCGCAUGCUAGAGGGAGAGUGGGAGGUAGAAUGAGAGAGAGUGUGUAUUGGAAGGGAGAGAGAGAGUGUGAGAGAGUGUGAGAGAGAGACAGAGACAGAGAUAAAGGAGAUAAAGAGAGACAAAGACAUGGUCACAAAGAGACAGAGAAGCAGAAAGAAGGCUGAAGCCAGAUGACCAAGUAGGCCGGACCCCACUGUGUUCCCUUCUGUGUGCCAGGCACAGGGAGAGCCACAGCCUGAAGCCUGAGUCUGAGCAUAGCUGAGCCCUGACUCUUGCGGUCGCACUAGUGUGGAAUUCUCGGGUGUCAAGG
# B14: ENSMUSG00000058297.292|Spock2 (ssRNA)
# RNA: GGGAGUUCUACAGUCCGACGAUCGCUUCGAUAUCCGCAUGCUAAGAGAGAAAGAGAGAGAGAAUGAGAGAGAAUGAGAGAGAGAAUACCCGAGGGCCACCCUGAUGCCCAGGAAGAGUGAGGGCAGCCCCCUGUGUGGUGGAAGAGGCUGGGCAGCUAGCUACUGGGGACCUUGUGCUGAGGCUUCCAGGACAAAGCCCCAGUCUGGCUCUCCCCCAGCCUCUCAGGGGCACUGGCUGGUCACAUCCACUGAGUAUUGAUCGGUUGGACUUUAGGGAAGAGCCUCCUCCUUCCCAUUCCUUUCCUCUUGCGGUCGCACUAGUGUGGAAUUCUCGGGUGUCAAGG
# B15: ENSMUSG00000058297.290|Spock2 (ssRNA)
# RNA: GGGAGUUCUACAGUCCGACGAUCGCUUCGAUAUCCGCAUGCUAAGAGAGAGAGAGAGAGAGAAAGAGAGAGAGAAUGAGAGAGAAUGAGAGAGAGAAUACCCGAGGGCCACCCUGAUGCCCAGGAAGAGUGAGGGCAGCCCCCUGUGUGGUGGAAGAGGCUGGGCAGCUAGCUACUGGGGACCUUGUGCUGAGGCUUCCAGGACAAAGCCCCAGUCUGGCUCUCCCCCAGCCUCUCAGGGGCACUGGCUGGUCACAUCCACUGAGUAUUGAUCGGUUGGACUUUAGGGAAGAGCCUCCUCCUUCUCUUGCGGUCGCACUAGUGUGGAAUUCUCGGGUGUCAAGG
# Target: TDP-43 (Homo sapiens, UniProt Q13148 1-414)
# Assay: RNA Bind-n-Seq with designed 260-mer pool; 25 mM Tris-HCl, 150 mM KCl, 3 mM MgCl2, BSA (printed 500 mg/mL), 20 units/mL SUPERase IN; pH not stated; 500 nM RNA pool, 1 h, 4 C; TDP-43 5, 50, 500 nM; high values mean tight binding
# Details: protein: recombinant; tags: SBP (GST cleaved off with PreScission; pGEX-GST-SBP)
# How it was run: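 For each oligo, R gives binding as its mapped-read-normalized abundance after pulldown divided by its abundance in input. Bead-captured SBP-tagged TDP-43 (5, 50 or 500 nM) was incubated with 500 nM of an in vitro-transcribed 260-nt 3′ UTR oligo pool for 1 h at 4 °C in 25 mM Tris-HCl, 150 mM KCl, 3 mM MgCl2, BSA and SUPERase IN on streptavidin beads. Washed, biotin-eluted RNA was reverse transcribed, PCR-amplified and sequenced.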
# Sequence of TDP-43 (Q13148 whole entry): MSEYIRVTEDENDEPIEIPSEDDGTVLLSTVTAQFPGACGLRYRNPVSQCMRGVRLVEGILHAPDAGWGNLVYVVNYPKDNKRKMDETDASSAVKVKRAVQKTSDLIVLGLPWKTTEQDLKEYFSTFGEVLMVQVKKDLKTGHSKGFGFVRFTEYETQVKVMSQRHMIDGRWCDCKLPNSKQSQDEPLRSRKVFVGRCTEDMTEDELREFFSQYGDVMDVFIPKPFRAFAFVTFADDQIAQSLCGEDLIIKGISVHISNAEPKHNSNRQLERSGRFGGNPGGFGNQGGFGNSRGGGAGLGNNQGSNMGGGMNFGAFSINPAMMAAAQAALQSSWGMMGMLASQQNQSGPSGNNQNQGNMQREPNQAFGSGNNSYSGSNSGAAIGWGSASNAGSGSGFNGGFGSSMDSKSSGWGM
row,Binder,binding signal
1,B1,5.37 R (bound/input frequency ratio)
2,B2,5.06 R (bound/input frequency ratio)
3,B3,5.55 R (bound/input frequency ratio)
4,B4,6.91 R (bound/input frequency ratio)
5,B5,7.9 R (bound/input frequency ratio)
6,B6,4.58 R (bound/input frequency ratio)
7,B7,0.317 R (bound/input frequency ratio)
8,B8,7.91 R (bound/input frequency ratio)
9,B9,6.66 R (bound/input frequency ratio)
10,B10,7.5 R (bound/input frequency ratio)
11,B11,4.07 R (bound/input frequency ratio)
12,B12,2.36 R (bound/input frequency ratio)
13,B13,5.75 R (bound/input frequency ratio)
14,B14,6.42 R (bound/input frequency ratio)
15,B15,8.79 R (bound/input frequency ratio)
